Laboratory results: PubChem BioAssay (NCATS)
Inconclusive results are not listed. Active and inactive are the calls of the source. Unless noted, calls come from the whole dose curve. Peptide text beside a SMILES is read from it.

How the values were obtained:
[1] = qHTS for Inhibitors of the Functional Ribonucleoprotein Complex (vRNP) of Lassa (LASV) Arenavirus: LASV Primary Screen - GLuc reporter signal (AID 1347082; calls by dose curve; tested in HEK293 reporter line; note: nearly all actives have a fitted effect of over 60% in size); settings: LASV minigenome vRNP, Gaussia luciferase reporter; series mostly up to 57.5 µM
[2] = qHTS for Inhibitors of the Functional Ribonucleoprotein Complex (vRNP) of Lassa (LASV) Arenavirus: Viability assay - alamar blue signal for LASV Primary Screen (AID 1347083; calls by dose curve; tested in HEK293 reporter line; note: nearly all actives have a fitted effect of over 80% in size); settings: cell viability, alamar blue fluorescence (LASV minigenome counter-screen); series mostly up to 57.5 µM
[3] = qHTS for Inhibitors of the Functional Ribonucleoprotein Complex (vRNP) of Lymphocytic Choriomeningitis Arenaviruses (LCMV): Viability assay - alamar blue signal for LCMV Primary Screen (AID 1347085; calls by dose curve; tested in HEK293 reporter line; note: nearly all actives have a fitted effect of over 80% in size); settings: alamar blue viability counter-screen, LCMV vRNP screen cells; series mostly up to 57.5 µM
[4] = target: Nucleoprotein (Lymphocytic choriomeningitis virus (strain Armstrong)) (UniProt P09992); experiment: qHTS for Inhibitors of the Functional Ribonucleoprotein Complex (vRNP) of Lymphocytic Choriomeningitis Arenaviruses (LCMV): LCMV Primary Screen - GLuc reporter signal (AID 1347086); settings: LCMV minigenome vRNP cell assay, Gaussia luciferase reporter; series mostly up to 57.5 µM; note: nearly all actives have a fitted effect of over 70% in size

Measured: Potency

Chain of Nucleoprotein (Lymphocytic choriomeningitis virus (strain Armstrong)) (P09992 whole entry, looked up): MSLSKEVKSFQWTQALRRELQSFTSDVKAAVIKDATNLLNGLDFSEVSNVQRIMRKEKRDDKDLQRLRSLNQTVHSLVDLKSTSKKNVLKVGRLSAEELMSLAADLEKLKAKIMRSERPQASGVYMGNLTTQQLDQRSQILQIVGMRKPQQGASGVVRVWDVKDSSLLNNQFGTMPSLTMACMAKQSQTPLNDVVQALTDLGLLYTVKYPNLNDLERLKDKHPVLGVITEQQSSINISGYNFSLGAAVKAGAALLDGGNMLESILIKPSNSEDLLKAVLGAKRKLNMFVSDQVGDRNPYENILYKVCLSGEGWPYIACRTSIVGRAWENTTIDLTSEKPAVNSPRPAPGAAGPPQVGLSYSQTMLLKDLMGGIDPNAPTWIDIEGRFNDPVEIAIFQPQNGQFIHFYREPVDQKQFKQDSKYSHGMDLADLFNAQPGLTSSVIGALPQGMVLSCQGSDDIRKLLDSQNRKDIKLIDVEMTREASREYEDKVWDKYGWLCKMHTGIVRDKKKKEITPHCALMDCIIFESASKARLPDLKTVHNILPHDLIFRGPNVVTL

CC(C)C[C@@H]1[C@H](c2ccccc2)OC(=O)N1CCCN1CCCCCC1
inactive: all assays above

CCCCN(CCN(CCCC)C(=O)N1CCOCC1)C(=O)N1CCOCC1
inactive: all assays above

C[C@]12CC[C@H]3[C@@H](CCC4=CC(=O)CC[C@@]43C)[C@@H]1CC[C@@H]2C(=O)CO
inactive: all assays above

CCOC(=O)COc1ccc2c(C)c(CCN(CC)CC)c(=O)oc2c1Cl
inactive: all assays above

Fc1ccc(C(c2ccc(F)cc2)N2CCN(C/C=C/c3ccccc3)CC2)cc1
inactive: all assays above

COc1ccc(CN(CCN(C)C)c2ncccn2)cc1
inactive: all assays above

CC(=O)N[C@@H](CO)C(=O)N[C@@H](CC(=O)O)C(=O)N[C@@H](CCCCN)C(=O)N1CCC[C@H]1C(=O)O (Ac-SDKP-OH)
inactive: all assays above

CC(C)Cc1ccc(C(C)C(=O)OCc2ccccn2)cc1 (centres undefined)
inactive: all assays above

CCOc1ccc2nc(S(N)(=O)=O)sc2c1
inactive: all assays above

CC1CC(=O)NN=C1c1ccc(NCC(C)(C)NCC(O)COc2cc(Cl)ccc2C#N)cc1 (centres undefined)
inactive: all assays above

O=C1OC(c2ccc(O)cc2)(c2ccc(O)cc2)c2ccccc21
inactive: all assays above

CCCCNc1ccc(C(=O)OCCN(C)C)cc1
inactive: all assays above

O=C(CN1CCN(Cc2ccc3c(c2)OCO3)CC1)N1c2ccccc2Sc2ccccc21
inactive: all assays above

CO[C@@H]1[C@@H](O[C@@H]2O[C@H](C)[C@@H](O[C@H]3C[C@@](C)(O)[C@@H](O)[C@H](C)O3)[C@H](N(C)C)[C@H]2O)[C@@H](CC=O)C[C@@H](C)[C@@H](O[C@@H]2CC[C@H](N(C)C)[C@@H](C)O2)/C=C/C=C/C[C@@H](C)OC(=O)C[C@H]1OC(C)=O
inactive: all assays above

OC[C@@H](O)[C@H](O)[C@H](O)[C@@H](O)CO
inactive: all assays above

COC(=O)C1=C(C)NC(COC(N)=O)=C(C(=O)OC(C)C)C1c1cccc(Cl)c1Cl (centres undefined)
inactive: all assays above

COc1ccnc2c1CCCCC2S(=O)c1nc2ccccc2[nH]1 (centres undefined)
inactive: all assays above

CCn1cc(C(=O)O)c(=O)c2cc(F)c(N3CCN(C)CC3)cc21
inactive: all assays above

COc1ccc(-c2cc(C(F)F)nn2-c2ccc(S(N)(=O)=O)cc2)cc1F
inactive: all assays above

O=C(/C=C/c1ccc(O)c(O)c1)O[C@@H]1C[C@@](OC(=O)/C=C/c2ccc(O)c(O)c2)(C(=O)O)C[C@@H](O)[C@@H]1O
inactive: all assays above

CCOC(=O)c1ccc(NC(=O)CN2CCCCC2)cc1
inactive: all assays above

CCc1ccc(C(=O)C(C)CN2CCCCC2)cc1 (centres undefined)
inactive: all assays above

C/C=C(/C(=C/C)c1ccc(O)cc1)c1ccc(O)cc1
inactive: all assays above

N#Cc1cc(NC(=O)C(=O)O)c(Cl)c(NC(=O)C(=O)O)c1
inactive: all assays above

CCCCCCCCNC(C)C(O)c1ccc(SC(C)C)cc1 (centres undefined)
inactive: all assays above

c1ccc([C@H]2CN3CCSC3=N2)cc1
inactive: all assays above

CC(=O)OCC(=O)[C@@]12N=C(C)O[C@@H]1C[C@H]1[C@@H]3CCC4=CC(=O)C=C[C@]4(C)[C@H]3[C@@H](O)C[C@@]12C
inactive: all assays above

CN(Cc1cc(Br)cc(Br)c1N)C1CCCCC1
inactive: all assays above

COc1ccccc1OC(=O)Oc1ccccc1OC
inactive: all assays above

Cc1ccc(S(=O)(=O)NC(=O)NC2CCCC2)cc1
inactive: all assays above

CN(C)CCCSc1ccccc1NC(=O)/C=C/c1ccccc1
inactive: all assays above
